Experimental data published in PubChem BioAssay (Tox21).
Results filed as inconclusive are left out. Where a call stands in place of a potency, no number is given. The source made the active and inactive calls. Unless noted, calls come from the whole dose curve.

Assays:
[1] = Nuclear factor erythroid 2-related factor 2/antioxidant responsive element (Nrf2/ARE) small molecule agonists: qHTS cell viability counter screen in human keratinocytes (AID 1919968; active = well fitted curve in the direction sought with a large enough effect in the repeat runs; an effect the other way counts as inactive or inconclusive; note: nearly all actives have a fitted effect of over 55% in size; note: potency is the fitted concentration of half-maximal effect); details: KeratinoSens HaCaT ARE cells viability, CellTiter-Fluor, 24 h; series mostly up to 92.4 µM
Outline: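 Seed 1,500 KeratinoSens cells per well, then incubate 5 h at 37 C/5% CO2. Add compounds in DMSO and incubate 23 h. Add CellTiter-Fluor, wait 1 h and read fluorescence.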

[2] = Nuclear factor erythroid 2-related factor 2/antioxidant responsive element (Nrf2/ARE) small molecule agonists: luciferase reporter gene qHTS assay in human keratinocytes (AID 1919969); details: KeratinoSens HaCaT ARE-luciferase, luminescence, 24 h; series mostly up to 92.4 µM; note: nearly all actives have a fitted effect of over 35% in size
[3] = target: Gonadotropin-releasing hormone receptor (Homo sapiens) (UniProt P30968); assay: Human gonadotropin-releasing hormone receptor (GnRHR) small molecule agonists, calcium flux assay in GnRHR-HEK293 cells (AID 1920063); details: calcium flux fluorescence, agonist mode; series mostly up to 57.6 µM; note: nearly all actives have a fitted effect of over 35% in size
Outline: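 Cells: HEK293 stably expressing human GnRHR. Steps: overnight (18 h) culture, 1 h calcium dye loading at 37 C, compound addition, kinetic fluorescence read at 480/540 nm. Each compound tested at 15 concentrations in triplicate.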

[4] = target: KiSS-1 receptor (Homo sapiens) (UniProt Q969F8); assay: Human kisspeptin (KISS1R) small molecule agonists, calcium flux assay in KISS1R-HEK293 cells (AID 1920064; active = well fitted curve in the direction sought with a large enough effect in the repeat runs; an effect the other way counts as inactive or inconclusive); details: KISS1R-HEK293, calcium flux fluorescence, agonist; series mostly up to 76.8 µM
Outline: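 Cells plated and incubated 18 h; dye added, 1 h at 37 C; compounds in DMSO pinned in; signal read at 480/540 nm every second for 3 min. Each compound tested at 15 concentrations in triplicate.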

[5] = G protein-coupled receptor (GPCR) small molecule agonists, calcium flux assay: HEK293 wild type cell line counter screen (AID 1920065); details: HEK293 WT calcium flux, fluorescence, agonist mode; series mostly up to 57.6 µM
Outline: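 Counter-screen of the Tox21 10K library for non-specific calcium release: dye-loaded cells received compounds in DMSO and were monitored by kinetic fluorescence (480/540 nm, 3 min). Fifteen concentrations, run in triplicate.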

[6] = p53 small molecule agonists, cell-based qHTS assay with human liver microsomes: qHTS cell viability counter screen (AID 1963579); details: p53RE-bla HCT-116 viability, ATP luminescence, 16 h, HLM; series mostly up to 66 µM; note: nearly all actives have a fitted effect of over 45% in size
Outline: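 Seed p53RE-bla cells at 4,000 per well; incubate 5 h at 37 C; add compound, human liver microsomes and NADPH; incubate 16 h at 37 C; add CellTiter-Glo; after 30 min at room temperature, read luminescence.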

[7] = p53 small molecule agonists, cell-based qHTS assay with rat liver microsomes: qHTS cell viability counter screen (AID 1963580); details: p53RE-bla HCT-116 + rat microsomes, ATP viability, 16 h; series mostly up to 66 µM; note: nearly all actives have a fitted effect of over 45% in size
Outline: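 Intracellular ATP, by CellTiter-Glo luminescence, defines viability. HCT-116 p53RE-bla cells, 4,000 per well, were compound-treated in the presence of rat liver microsomes and NADPH for 16 h at 37 C.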

[8] = p53 small molecule agonists, cell-based qHTS assay: qHTS cell viability counter screen (AID 1963581); details: p53RE-bla HCT-116 viability, ATP luminescence, 16 h; series mostly up to 66 µM; note: nearly all actives have a fitted effect of over 45% in size
Outline: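 Cells: HCT-116 with p53 response element-driven beta-lactamase. Treatment: 16 h, 37 C, compounds in DMSO. Read: CellTiter-Glo luminescence after 30 min RT.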

[9] = target: 5-hydroxytryptamine receptor 2A (Homo sapiens) (UniProt P28223); assay: 5-hydroxytryptamine receptor 2A (HTR2A) small molecule agonists, cell-based qHTS assay (AID 1963587); details: HTR2A-CHO cells, calcium flux fluorescence, agonist mode; series mostly up to 76.8 µM; note: nearly all actives have a fitted effect of over 30% in size
Outline: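 Kinetic calcium-flux fluorescence (2 min, 1 sec intervals) after compound addition in agonist mode. HTR2A-CHO cells were cultured 18 h, then dye-loaded 1 h at 37 C.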

[10] = target: Muscarinic acetylcholine receptor M1 (Homo sapiens) (UniProt P11229); assay: Cholinergic receptor muscarinic 1 (CHRM1) small molecule antagonists, cell-based qHTS assay (AID 1963588); details: CHRM1-CHO antagonist mode, calcium flux fluorescence; series mostly up to 61.5 µM; note: nearly all actives have a fitted effect of over 40% in size
Outline: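 CHRM1-CHO calcium-flux assay, antagonist mode. Cells were seeded 18 h, dye-loaded 1 h at 37 C and given compound for 5 min at RT, then acetylcholine was added at 50nM. FDSS fluorescence was read 3 min; 15 concentrations, three runs.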

[11] = target: Muscarinic acetylcholine receptor M1 (Homo sapiens) (UniProt P11229); assay: Cholinergic receptor muscarinic 1 (CHRM1) small molecule agonists, cell-based qHTS assay (AID 1963589); details: CHRM1-CHO cells, agonist mode, calcium flux fluorescence; series mostly up to 76.8 µM; note: nearly all actives have a fitted effect of over 35% in size
Outline: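 Agonist-mode qHTS in CHO cells stably carrying human muscarinic M1. Intracellular calcium is tracked by fluorescence every second after compound transfer; each compound runs at 15 concentrations in three independent runs.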

[12] = target: Beta-2 adrenergic receptor (Homo sapiens) (UniProt P07550); assay: Adrenergic beta2 receptor (ADRB2) small molecule antagonists, cell-based qHTS assay (AID 1963592); details: CHO-ADRB2 cells, isoproterenol-stimulated cAMP HTRF ratio, 0.5 h; series mostly up to 92.4 µM; note: nearly all actives have a fitted effect of over 50% in size
Outline: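 Cells (CHO, stable ADRB2 overexpression) incubated 18-20hr at 37C; compounds added from DMSO; agonist mix (1nM isoproterenol, 100uM IBMX, 25uM Ro-20-1724) added; 0.5hr RT; d2-cAMP and anti-cAMP-cryptate added; 1hr RT; 665/615 nm read.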

[13] = target: Beta-2 adrenergic receptor (Homo sapiens) (UniProt P07550); assay: Adrenergic beta2 receptor (ADRB2) small molecule agonists, cell-based qHTS assay (AID 1963593); details: CHO-ADRB2 cells, cAMP HTRF, 30 min; series mostly up to 92.4 µM;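 note: CHO cells stably overexpressing human ADRB2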
Outline: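 CHO cells stably over-expressing ADRB2 were plated overnight at 37C, then dosed with compounds plus a stimulation mix containing 100uM IBMX and 25uM Ro-20-1724 for 0.5hr at room temperature. cAMP was measured by HTRF competition, 1hr.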

[14] = target: D(2) dopamine receptor (Homo sapiens) (UniProt P14416); assay: Dopamine D2 receptor (DRD2) small molecule agonists, cell-based qHTS assay (AID 1963594); details: HEK293-DRD2 cAMP HTRF, agonist mode, 30 min; series mostly up to 92.4 µM; note: nearly all actives have a fitted effect of over 35% in size
Outline: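 cAMP accumulation in DRD2-HEK293 cells measured by HTRF after 1 h detection; compounds added 10 min before NKH477 (200nM […]) forskolin-analogue stimulation, 30 min at room temperature, with Ro20-1724 present at 0.1 mM final.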

[15] = target: D(2) dopamine receptor (Homo sapiens) (UniProt P14416); assay: Dopamine D2 receptor (DRD2) small molecule antagonists, cell-based qHTS assay (AID 1963595; active = well fitted inhibition curve with a large enough effect in the signal ratio in the repeat runs, with a control signal flat; the % refers to the signal ratio); details: HEK293-DRD2 cAMP HTRF antagonist mode; series mostly up to 92.4 µM
Outline: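 DRD2-HEK293; 0.1 mM Ro20-1724; cpd 10 min RT; NKH477 200 nM + quinpirole 12 nM, 30 min RT; HTRF cAMP (cAMP-d2/anti-cAMP cryptate), 665/620 nm ratio after 1 h.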

[16] = cAMP Responsive Elements (CRE) small molecule agonists, cell-based qHTS assay (AID 1963590); details: CRE-bla HEK293T, beta-lactamase FRET ratio, 3 h; series mostly up to 92.4 µM
Outline: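 Agonist mode qHTS in CRE-bla HEK 293T cells: compounds dosed from DMSO for 3 h at 37 C/5% CO2, followed by LiveBLAzer B/G FRET substrate for 2 h at room temperature.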

[17] = cAMP Responsive Elements (CRE) small molecule antagonists, cell-based qHTS assay (AID 1963591; active = well fitted inhibition curve with a large enough effect in the signal ratio in the repeat runs, not every such curve was filed as active; the % refers to the signal ratio); details: CRE-bla HEK293T, beta-lactamase FRET ratio; series mostly up to 92.4 µM
Outline: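 Antagonist mode: test compounds are co-incubated with the adenylyl cyclase activator NKH477 (0.25 uM final) on CRE-bla HEK293T cells for 3 h at 37 °C, followed by LiveBLAzer substrate loading.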

[18] = target: 5-hydroxytryptamine receptor 2A (Homo sapiens) (UniProt P28223); assay: 5-hydroxytryptamine receptor 2A (HTR2A) small molecule antagonists, cell-based qHTS assay (AID 1963586); details: HTR2A-CHO cells, DOI-induced calcium flux, fluorescence; series mostly up to 61.5 µM; note: nearly all actives have a fitted effect of over 45% in size
Outline: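 Antagonist-mode intracellular calcium assay: DOI (4 nM) added after 5 min compound pre-incubation at room temperature to dye-loaded HTR2A-CHO cells. Fluorescence followed for 3 min, sampled every second.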

Chain of KiSS-1 receptor (Homo sapiens) (Q969F8 whole entry, looked up): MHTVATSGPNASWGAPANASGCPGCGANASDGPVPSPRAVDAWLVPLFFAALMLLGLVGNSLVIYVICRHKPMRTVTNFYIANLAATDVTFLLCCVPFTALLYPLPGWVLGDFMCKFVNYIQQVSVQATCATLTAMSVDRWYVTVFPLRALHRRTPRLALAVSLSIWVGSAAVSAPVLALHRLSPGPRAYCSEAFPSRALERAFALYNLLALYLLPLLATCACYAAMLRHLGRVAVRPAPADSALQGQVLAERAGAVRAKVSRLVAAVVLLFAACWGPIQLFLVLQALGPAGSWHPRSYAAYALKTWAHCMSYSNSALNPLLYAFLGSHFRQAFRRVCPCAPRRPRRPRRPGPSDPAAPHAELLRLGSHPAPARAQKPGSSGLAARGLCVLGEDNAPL
Chain of Beta-2 adrenergic receptor (Homo sapiens) (P07550 whole entry, looked up): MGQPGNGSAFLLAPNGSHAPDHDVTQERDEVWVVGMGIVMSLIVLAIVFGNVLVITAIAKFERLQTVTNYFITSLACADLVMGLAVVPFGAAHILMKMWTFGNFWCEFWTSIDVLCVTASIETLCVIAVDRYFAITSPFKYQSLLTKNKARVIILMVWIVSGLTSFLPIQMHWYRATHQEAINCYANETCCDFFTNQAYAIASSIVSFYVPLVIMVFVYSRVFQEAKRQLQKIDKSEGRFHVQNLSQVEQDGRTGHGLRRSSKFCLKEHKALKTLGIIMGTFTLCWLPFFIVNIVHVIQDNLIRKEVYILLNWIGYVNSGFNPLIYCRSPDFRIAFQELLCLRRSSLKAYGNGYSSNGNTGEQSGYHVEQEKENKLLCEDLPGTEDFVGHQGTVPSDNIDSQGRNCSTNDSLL
Chain of Muscarinic acetylcholine receptor M1 (Homo sapiens) (P11229 whole entry, looked up): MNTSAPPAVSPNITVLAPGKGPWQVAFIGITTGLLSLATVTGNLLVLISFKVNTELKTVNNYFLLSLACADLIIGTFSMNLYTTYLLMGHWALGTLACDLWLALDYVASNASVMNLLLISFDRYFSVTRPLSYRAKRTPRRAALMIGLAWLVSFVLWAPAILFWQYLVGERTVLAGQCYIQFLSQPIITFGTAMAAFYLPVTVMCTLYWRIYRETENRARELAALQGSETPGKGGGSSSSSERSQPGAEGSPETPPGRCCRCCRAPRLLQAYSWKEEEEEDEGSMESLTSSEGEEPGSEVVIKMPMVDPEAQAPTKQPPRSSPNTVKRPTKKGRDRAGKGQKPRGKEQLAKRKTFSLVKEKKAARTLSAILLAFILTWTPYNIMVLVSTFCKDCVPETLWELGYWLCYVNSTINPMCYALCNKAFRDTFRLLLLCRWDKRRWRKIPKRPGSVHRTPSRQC
Chain of 5-hydroxytryptamine receptor 2A (Homo sapiens) (P28223 whole entry, looked up): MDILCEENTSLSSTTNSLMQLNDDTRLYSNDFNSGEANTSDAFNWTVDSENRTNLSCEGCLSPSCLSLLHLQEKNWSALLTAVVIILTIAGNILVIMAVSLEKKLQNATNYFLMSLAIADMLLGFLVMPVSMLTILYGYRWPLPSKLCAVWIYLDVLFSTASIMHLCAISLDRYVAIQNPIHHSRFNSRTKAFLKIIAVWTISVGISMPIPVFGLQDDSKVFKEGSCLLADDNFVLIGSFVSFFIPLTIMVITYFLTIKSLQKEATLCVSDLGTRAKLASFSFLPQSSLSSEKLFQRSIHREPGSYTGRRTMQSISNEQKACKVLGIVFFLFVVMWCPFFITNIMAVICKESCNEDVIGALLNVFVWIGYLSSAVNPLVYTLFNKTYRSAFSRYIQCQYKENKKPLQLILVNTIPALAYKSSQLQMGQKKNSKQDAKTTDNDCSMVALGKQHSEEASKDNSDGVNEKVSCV
Chain of D(2) dopamine receptor (Homo sapiens) (P14416 whole entry, looked up): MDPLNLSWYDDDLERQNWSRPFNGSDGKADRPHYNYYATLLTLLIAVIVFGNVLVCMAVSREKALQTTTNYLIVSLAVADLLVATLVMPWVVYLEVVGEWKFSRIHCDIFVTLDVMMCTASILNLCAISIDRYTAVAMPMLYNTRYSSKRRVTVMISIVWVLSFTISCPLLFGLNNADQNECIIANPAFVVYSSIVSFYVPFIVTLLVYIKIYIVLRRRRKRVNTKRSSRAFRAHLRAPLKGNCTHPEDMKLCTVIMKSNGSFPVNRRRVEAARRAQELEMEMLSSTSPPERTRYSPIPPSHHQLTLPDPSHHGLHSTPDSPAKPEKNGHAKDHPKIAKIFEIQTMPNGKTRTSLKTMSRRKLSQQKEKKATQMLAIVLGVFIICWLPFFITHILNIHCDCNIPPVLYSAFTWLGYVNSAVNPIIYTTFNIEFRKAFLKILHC
Chain of Gonadotropin-releasing hormone receptor (Homo sapiens) (P30968 whole entry, looked up): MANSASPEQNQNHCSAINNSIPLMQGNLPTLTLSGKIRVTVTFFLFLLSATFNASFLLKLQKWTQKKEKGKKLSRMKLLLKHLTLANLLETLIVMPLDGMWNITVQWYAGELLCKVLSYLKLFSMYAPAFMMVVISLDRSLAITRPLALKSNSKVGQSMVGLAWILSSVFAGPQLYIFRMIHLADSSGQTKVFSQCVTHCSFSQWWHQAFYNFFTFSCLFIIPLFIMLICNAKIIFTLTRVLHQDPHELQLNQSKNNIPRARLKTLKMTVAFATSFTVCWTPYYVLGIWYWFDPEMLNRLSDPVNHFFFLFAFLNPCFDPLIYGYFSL

Compound	Potency [1]	Potency [2]	Potency [3]	Potency [4]	Potency [5]	Potency [6]	Potency [7]	Potency [8]	Potency [9]	Potency [10]	Potency [11]	Potency [12]	Potency [13]	Potency [14]	Potency [15]	Potency [16]	Potency [17]	Potency [18]
CCOc1ccc2[nH]cc(C(=O)NCc3ccccc3)c(=O)c2n1	inactive	inactive	inactive	inactive	inactive	inactive	inactive	inactive	inactive	inactive	inactive	inactive	inactive	inactive	inactive	–	–	–
O=C(O)CO	inactive	inactive	inactive	inactive	inactive	inactive	inactive	inactive	–	–	–	inactive	–	–	inactive	inactive	inactive	–
Cc1c(F)c(N2CCNC(C)C2)cc2c1c(=O)c(C(=O)O)cn2C1CC1 (stereo not given)	inactive	inactive	inactive	inactive	inactive	inactive	inactive	inactive	–	–	–	inactive	inactive	inactive	inactive	–	–	–
N#Cc1ccc(C(c2ccc(C#N)cc2)n2cncn2)cc1	inactive	inactive	inactive	inactive	inactive	inactive	inactive	inactive	–	–	–	inactive	inactive	inactive	inactive	–	inactive	–
CCOC(=O)C(F)(F)F	inactive	inactive	inactive	inactive	inactive	inactive	inactive	–	inactive	inactive	inactive	inactive	inactive	inactive	inactive	inactive	inactive	inactive
COc1ccnc(CS(=O)c2nc3ccc(OC(F)F)cc3[nH]2)c1OC (stereo not given)	inactive	inactive	inactive	inactive	inactive	inactive	inactive	inactive	–	–	–	–	–	inactive	–	inactive	inactive	–
CC(=O)OCC(=O)[C@H]1CC[C@H]2[C@@H]3CCC4=CC(=O)CC[C@]4(C)[C@H]3CC[C@]12C	inactive	inactive	inactive	inactive	inactive	inactive	inactive	inactive	inactive	–	inactive	inactive	–	inactive	inactive	–	–	–
COC(=O)C1=C(C)NC(C)=C(C(=O)OC(C)C)C1c1cccc2nonc12 (stereo not given)	inactive	inactive	inactive	inactive	inactive	inactive	inactive	inactive	inactive	inactive	–	–	–	–	inactive	inactive	inactive	–
C=CCCCCCCCCOC(C)=O	inactive	inactive	inactive	inactive	inactive	inactive	inactive	inactive	inactive	–	inactive	inactive	–	inactive	–	inactive	inactive	–
CCCC1CCC(=O)CC1	inactive	inactive	inactive	inactive	inactive	inactive	inactive	–	inactive	inactive	inactive	inactive	inactive	inactive	inactive	inactive	inactive	inactive
CN(Cc1ccc(C(C)(C)C)cc1)Cc1cccc2ccccc12	11.9 µM (active)	inactive	inactive	inactive	inactive	inactive	inactive	inactive	–	–	–	inactive	inactive	inactive	inactive	–	inactive	–
